These compounds were tested on Plasmodium falciparum (assay: GSK_TCMDC: Inhibition of Plasmodium falciparum Dd2 in whole red blood cells, using parasite LDH activity as an index of growth. Test compounds present at 2uM).
Assay type: functional

Row | Compound | Inhibition [%]
1 | CCN(CC)CCN(Cc1ccc(-c2ccc(C(F)(F)F)cc2)cc1)C(=O)c1c[nH]c2ccc(Br)cc12 | 74
2 | c1ccc(COc2ccccc2COc2ccccc2-c2ccc3cccnc3n2)cc1 | 95
3 | Cc1cc(SC(C)(C)C)cc2c(Cl)c(C(N)=O)cnc12 | 98
4 | CC(C)(C)c1ccc(CN2CCC(NC(=O)c3cc(-c4cccc(C(F)(F)F)c4)cs3)C2)cc1.O=C(O)C(F)(F)F (stereo not given) | 85
5 | O=C(O)C(F)(F)F.c1cc(CNC2CCN(CC3CCCCC3)CC2)cc(-n2ccnc2)c1 | 97
6 | CCCCCNc1nc(Nc2ccccc2C)nc2ccccc12.Cl | 30
7 | CC(C)[C@H](NC(=O)c1c(F)cccc1F)C(=O)Nc1ccc(Cc2nc3ccccc3s2)cc1 | 72
8 | CN(C)C(=S)N/N=C1/C(=O)Nc2ccc(OC(F)(F)F)cc21 | 52
9 | O=C(NC1CCCCN(Cc2ccccc2O)C1)c1cccc(C(F)(F)F)c1.O=C(O)C(F)(F)F (stereo not given) | 64
10 | CCSc1ccc(C)cc1CON1C(N)=NC(N)=NC1(C)C.Cl | 96
11 | COc1cc(NCCCNCc2cn(S(=O)(=O)c3ccccc3)c3ccccc23)nc2ccccc12 | 77
12 | CC(CN1CCN(C)CC1)C(=O)Nc1cccc(-c2ccc(-c3nc4ccccc4[nH]3)s2)c1 (stereo not given) | 59
13 | COc1ccc2nccc([C@@H](O)CN3CCC(NCCOc4ccccc4C(F)(F)F)CC3)c2c1.O=C(O)C(=O)O | 95
14 | COC(=O)C(C)NCC(=O)c1ccccc1.Cl (stereo not given) | 23
15 | CO/C(=C\C=C\c1cc2cc(Cl)c(Cl)cc2[nH]1)C(=O)NCCCN1CCN(c2cccc(CCCO)c2)CC1 | 36
